# Key:
# Assay in all cases: DAPPL (digital affinity profiling via proximity ligation, sequencing); 10 mM Tris-HCl pH 7.5, 50 mM NaCl, 1 mM DTT, 4% glycerol, room temperature, 30 min; GST-TFs on glutathione beads, 16-mer random dsDNA library, 0.1% formaldehyde crosslink after washing; high values mean tight binding
# FLI1 = biological target: T1, FLI1 (Homo sapiens, UniProt Q01543 1-452); settings: protein: recombinant; tags: N-terminal GST; dsDNA, one strand shown
# T1 sequence: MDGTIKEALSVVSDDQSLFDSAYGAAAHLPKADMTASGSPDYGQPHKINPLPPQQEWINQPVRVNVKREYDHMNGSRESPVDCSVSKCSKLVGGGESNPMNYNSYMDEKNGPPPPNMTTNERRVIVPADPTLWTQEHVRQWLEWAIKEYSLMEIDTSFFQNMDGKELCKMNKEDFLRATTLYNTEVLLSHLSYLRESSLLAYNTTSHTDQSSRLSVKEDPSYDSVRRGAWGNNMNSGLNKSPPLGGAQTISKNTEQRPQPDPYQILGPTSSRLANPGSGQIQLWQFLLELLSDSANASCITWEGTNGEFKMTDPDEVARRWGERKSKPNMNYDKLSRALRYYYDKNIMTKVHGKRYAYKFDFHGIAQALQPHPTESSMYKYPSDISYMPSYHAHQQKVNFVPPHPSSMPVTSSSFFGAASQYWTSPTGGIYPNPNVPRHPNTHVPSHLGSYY
# Outline: (§1)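 In yeast, human transcription factors were expressed with a GST fusion, then pulled down on glutathione beads and given DNA barcodes. Pooled with a tag-only sample, they were exposed to 200 nmole of a 16-mer random double-stranded DNA library (Tris/NaCl/DTT/glycerol buffer, room temperature, 30 min), washed, crosslinked with 0.1% formaldehyde, proximity-ligated using BsaI/T4 ligase for 1 h at 37 °C, PCR-amplified and read on an Illumina NextSeq500. Each hexamer's frequency of reads for a factor, divided by the matching frequency for the tag-only sample, gives the binding signal.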
# ELK1 = biological target: T2, ELK1 (Homo sapiens, UniProt P19419 1-428); settings: protein: recombinant; tags: N-terminal GST; dsDNA, one strand shown
# T2 sequence: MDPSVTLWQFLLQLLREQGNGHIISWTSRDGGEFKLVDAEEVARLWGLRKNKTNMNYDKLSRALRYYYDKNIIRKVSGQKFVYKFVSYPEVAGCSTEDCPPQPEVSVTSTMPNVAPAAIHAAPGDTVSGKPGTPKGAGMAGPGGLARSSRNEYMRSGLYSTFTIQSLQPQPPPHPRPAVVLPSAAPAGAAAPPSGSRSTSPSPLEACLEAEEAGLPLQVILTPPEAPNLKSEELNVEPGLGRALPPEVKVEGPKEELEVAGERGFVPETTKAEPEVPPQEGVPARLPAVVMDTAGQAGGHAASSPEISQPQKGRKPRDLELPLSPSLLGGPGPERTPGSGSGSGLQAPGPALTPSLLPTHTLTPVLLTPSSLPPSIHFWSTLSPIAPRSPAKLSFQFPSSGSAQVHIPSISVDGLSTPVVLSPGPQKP
# Outline: as §1
# GABPA = biological target: T3, GABPA (Homo sapiens, UniProt Q06546 1-454); settings: protein: recombinant; tags: N-terminal GST; dsDNA, one strand shown
# T3 sequence: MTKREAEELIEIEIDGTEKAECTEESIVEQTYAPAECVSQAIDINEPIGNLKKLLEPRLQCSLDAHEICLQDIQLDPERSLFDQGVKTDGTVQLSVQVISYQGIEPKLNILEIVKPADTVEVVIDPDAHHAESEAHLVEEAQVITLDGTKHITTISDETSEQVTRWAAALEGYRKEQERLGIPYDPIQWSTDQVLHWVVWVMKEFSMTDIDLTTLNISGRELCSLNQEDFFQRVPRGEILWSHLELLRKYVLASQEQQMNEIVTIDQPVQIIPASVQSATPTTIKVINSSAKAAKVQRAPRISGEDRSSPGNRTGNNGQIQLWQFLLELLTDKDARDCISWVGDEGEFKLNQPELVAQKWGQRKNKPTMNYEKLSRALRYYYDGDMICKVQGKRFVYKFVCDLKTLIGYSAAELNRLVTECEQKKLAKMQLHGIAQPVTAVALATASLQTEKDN
# Outline: as §1
# ERG = biological target: T4, ERG (Homo sapiens, UniProt P11308 1-479); settings: protein: recombinant; tags: N-terminal GST; dsDNA, one strand shown
# T4 sequence: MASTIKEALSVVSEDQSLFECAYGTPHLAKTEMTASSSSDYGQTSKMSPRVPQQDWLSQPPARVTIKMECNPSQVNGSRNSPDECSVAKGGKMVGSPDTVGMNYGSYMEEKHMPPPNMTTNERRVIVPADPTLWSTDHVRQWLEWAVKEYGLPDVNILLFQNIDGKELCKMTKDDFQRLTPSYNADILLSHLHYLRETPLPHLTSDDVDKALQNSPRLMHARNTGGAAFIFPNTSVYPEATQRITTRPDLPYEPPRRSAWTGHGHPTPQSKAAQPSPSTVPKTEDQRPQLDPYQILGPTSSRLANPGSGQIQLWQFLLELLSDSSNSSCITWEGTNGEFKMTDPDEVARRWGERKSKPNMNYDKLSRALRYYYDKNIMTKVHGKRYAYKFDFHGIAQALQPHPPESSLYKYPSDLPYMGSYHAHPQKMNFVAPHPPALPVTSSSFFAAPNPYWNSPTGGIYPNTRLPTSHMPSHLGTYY
# Outline: as §1
# ELF1 = ELF1 (Homo sapiens, UniProt P32519 1-619); settings: protein: recombinant; tags: N-terminal GST; dsDNA, one strand shown
# Outline: as §1
# EHF = biological target: T5, EHF (Homo sapiens, UniProt Q9NZC4 1-300); settings: protein: recombinant; tags: N-terminal GST; dsDNA, one strand shown
# T5 sequence: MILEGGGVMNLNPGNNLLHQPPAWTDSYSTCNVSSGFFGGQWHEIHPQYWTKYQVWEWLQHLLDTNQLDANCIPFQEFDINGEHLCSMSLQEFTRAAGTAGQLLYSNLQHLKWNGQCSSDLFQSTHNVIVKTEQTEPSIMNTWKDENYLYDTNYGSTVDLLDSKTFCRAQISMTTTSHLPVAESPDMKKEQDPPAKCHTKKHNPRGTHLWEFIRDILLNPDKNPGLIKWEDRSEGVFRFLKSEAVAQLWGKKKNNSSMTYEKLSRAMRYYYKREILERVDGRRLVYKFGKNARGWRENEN
# Outline: as §1
# SPI1 = SPI1 (Homo sapiens, UniProt P17947 1-270); settings: protein: recombinant; tags: N-terminal GST; dsDNA, one strand shown
# Outline: as §1
# SPIB = SPIB (Homo sapiens, UniProt Q01892 1-262); settings: protein: recombinant; tags: N-terminal GST; dsDNA, one strand shown
# Outline: as §1
# ELK3 = biological target: T6, ELK3 (Homo sapiens, UniProt P41970 1-407); settings: protein: recombinant; tags: N-terminal GST; dsDNA, one strand shown
# T6 sequence: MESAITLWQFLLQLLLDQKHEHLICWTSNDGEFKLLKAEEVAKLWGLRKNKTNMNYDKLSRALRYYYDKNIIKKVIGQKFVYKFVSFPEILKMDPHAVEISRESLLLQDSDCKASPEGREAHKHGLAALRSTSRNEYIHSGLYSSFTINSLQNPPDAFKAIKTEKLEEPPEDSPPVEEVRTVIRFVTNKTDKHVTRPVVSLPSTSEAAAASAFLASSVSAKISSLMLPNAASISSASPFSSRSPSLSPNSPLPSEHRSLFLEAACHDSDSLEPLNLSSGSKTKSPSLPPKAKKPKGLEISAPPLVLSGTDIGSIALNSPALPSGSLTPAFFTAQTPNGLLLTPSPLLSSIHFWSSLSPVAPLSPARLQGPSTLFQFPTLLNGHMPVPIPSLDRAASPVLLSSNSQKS
# Outline: as §1
# FEV = biological target: T7, FEV (Homo sapiens, UniProt Q99581 1-238); settings: protein: recombinant; tags: N-terminal GST; dsDNA, one strand shown
# T7 sequence: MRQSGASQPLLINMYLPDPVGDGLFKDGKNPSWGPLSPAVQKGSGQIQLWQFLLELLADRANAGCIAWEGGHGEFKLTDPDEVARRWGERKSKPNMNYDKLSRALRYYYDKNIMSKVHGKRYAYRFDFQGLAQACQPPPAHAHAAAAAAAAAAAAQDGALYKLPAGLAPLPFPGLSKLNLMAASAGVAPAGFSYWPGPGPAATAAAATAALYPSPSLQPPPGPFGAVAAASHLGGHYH
# Outline: as §1
# ETV5 = ETV5 (Homo sapiens, UniProt P41161 1-510); settings: protein: recombinant; tags: N-terminal GST; dsDNA, one strand shown
# Outline: as §1
# HSF1 = HSF1 (Homo sapiens, UniProt Q00613 1-529); settings: protein: recombinant; tags: N-terminal GST; chain copies: 3; dsDNA, one strand shown
# Outline: as §1
# SPIC = biological target: T8, SPIC (Homo sapiens, UniProt Q8N5J4 1-248); settings: protein: recombinant; tags: N-terminal GST; dsDNA, one strand shown
# T8 sequence: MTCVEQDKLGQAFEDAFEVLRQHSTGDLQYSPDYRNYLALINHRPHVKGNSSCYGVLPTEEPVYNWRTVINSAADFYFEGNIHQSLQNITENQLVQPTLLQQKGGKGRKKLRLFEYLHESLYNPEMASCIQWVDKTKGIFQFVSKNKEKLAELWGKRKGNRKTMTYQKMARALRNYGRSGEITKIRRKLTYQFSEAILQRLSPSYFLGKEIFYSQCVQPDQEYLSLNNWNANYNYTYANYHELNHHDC
# Outline: as §1
# ELF4 = ELF4 (Homo sapiens, UniProt Q99607 1-663); settings: protein: recombinant; tags: N-terminal GST; dsDNA, one strand shown
# Outline: as §1
# ELK4 = biological target: T9, ELK4 (Homo sapiens, UniProt P28324-2 1-405); settings: protein: recombinant; tags: N-terminal GST; dsDNA, one strand shown
# T9 sequence: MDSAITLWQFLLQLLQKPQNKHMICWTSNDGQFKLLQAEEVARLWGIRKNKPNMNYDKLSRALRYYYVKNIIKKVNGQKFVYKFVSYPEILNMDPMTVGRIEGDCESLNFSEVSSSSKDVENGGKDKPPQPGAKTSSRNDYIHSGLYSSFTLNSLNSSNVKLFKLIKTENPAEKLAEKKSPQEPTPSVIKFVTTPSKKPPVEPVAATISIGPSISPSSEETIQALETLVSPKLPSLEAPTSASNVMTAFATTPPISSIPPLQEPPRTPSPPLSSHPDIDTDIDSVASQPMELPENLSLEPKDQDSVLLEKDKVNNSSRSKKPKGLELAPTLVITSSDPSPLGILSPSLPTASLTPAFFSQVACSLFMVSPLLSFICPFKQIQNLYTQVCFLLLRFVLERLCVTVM
# Outline: as §1
# ETV2 = biological target: T10, ETV2 (Homo sapiens, UniProt O00321 1-342); settings: protein: recombinant; tags: N-terminal GST; dsDNA, one strand shown
# T10 sequence: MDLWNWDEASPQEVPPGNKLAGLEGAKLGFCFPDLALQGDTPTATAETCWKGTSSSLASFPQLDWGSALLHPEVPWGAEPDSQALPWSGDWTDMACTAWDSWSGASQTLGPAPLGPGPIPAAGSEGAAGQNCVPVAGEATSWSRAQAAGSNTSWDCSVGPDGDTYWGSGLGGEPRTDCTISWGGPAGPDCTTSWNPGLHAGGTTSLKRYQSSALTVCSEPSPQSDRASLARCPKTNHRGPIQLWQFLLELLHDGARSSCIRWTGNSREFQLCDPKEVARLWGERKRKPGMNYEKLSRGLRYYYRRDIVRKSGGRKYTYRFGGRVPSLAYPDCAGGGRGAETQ
# Outline: as §1
# ELF3 = biological target: T11, ELF3 (Homo sapiens, UniProt P78545 1-371); settings: protein: recombinant; tags: N-terminal GST; dsDNA, one strand shown
# T11 sequence: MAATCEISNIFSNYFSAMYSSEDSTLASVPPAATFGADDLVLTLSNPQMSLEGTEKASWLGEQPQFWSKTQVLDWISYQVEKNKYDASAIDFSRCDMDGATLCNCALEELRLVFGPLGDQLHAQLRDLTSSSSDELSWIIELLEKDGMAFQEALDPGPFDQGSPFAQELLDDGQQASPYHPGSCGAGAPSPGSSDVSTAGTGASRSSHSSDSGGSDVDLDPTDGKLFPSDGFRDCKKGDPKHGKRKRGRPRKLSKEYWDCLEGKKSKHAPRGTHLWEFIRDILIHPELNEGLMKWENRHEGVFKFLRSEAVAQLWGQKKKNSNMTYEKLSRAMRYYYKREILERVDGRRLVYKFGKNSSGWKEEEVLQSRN
# Outline: as §1
# CRX = CRX (Homo sapiens, UniProt O43186 1-299); settings: protein: recombinant; tags: N-terminal GST; dsDNA, one strand shown
# Outline: as §1
# ETV1 = ETV1 (Homo sapiens, UniProt P50549 1-477); settings: protein: recombinant; tags: N-terminal GST; dsDNA, one strand shown
# Outline: as §1
# Sequence of SPIB (Q01892 whole entry): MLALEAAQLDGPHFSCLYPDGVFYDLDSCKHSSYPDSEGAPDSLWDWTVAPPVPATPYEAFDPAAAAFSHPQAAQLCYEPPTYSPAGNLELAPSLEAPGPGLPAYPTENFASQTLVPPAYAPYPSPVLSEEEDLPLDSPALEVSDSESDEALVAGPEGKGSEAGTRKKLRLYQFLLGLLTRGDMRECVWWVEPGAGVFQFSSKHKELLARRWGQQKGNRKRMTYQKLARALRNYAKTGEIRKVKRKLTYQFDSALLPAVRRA
# Sequence of CRX (O43186 whole entry): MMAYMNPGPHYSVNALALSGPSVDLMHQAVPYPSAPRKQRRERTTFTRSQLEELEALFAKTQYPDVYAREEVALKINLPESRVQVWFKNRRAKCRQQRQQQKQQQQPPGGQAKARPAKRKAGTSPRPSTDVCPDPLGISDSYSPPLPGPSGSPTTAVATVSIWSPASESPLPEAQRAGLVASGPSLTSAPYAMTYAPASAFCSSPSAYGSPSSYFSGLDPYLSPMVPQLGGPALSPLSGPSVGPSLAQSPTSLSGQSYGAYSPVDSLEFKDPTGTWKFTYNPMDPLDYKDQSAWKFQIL
# Sequence of ETV1 (P50549 whole entry): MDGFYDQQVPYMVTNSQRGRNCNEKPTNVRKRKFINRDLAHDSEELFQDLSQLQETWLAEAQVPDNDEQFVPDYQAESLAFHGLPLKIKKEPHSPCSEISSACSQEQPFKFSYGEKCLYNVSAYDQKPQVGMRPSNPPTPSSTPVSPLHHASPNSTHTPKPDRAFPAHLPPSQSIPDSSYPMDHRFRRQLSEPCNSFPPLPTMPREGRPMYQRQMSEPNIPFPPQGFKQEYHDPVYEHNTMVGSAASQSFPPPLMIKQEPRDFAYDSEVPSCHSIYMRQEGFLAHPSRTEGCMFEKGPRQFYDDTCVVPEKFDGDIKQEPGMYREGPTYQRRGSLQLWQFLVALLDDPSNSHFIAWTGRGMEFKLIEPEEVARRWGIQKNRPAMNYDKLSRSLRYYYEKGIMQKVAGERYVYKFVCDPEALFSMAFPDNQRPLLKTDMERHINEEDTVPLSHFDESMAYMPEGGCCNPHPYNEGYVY
# Sequence of ETV5 (P41161 whole entry): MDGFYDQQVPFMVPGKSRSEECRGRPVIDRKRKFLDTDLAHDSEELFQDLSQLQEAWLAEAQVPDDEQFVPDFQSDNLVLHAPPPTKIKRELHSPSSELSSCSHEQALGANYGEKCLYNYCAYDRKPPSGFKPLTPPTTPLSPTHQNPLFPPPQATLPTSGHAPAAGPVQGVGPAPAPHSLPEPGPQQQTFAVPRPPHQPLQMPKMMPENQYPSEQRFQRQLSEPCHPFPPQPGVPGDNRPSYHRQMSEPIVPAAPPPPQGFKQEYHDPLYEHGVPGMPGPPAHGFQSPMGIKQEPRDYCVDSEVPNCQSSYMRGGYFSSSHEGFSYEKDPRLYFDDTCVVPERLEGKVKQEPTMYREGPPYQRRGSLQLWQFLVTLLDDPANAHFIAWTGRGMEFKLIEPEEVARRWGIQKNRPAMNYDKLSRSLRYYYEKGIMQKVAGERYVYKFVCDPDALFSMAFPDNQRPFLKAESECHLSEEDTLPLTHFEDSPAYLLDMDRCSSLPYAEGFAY
# Sequence of ELF4 (Q99607 whole entry): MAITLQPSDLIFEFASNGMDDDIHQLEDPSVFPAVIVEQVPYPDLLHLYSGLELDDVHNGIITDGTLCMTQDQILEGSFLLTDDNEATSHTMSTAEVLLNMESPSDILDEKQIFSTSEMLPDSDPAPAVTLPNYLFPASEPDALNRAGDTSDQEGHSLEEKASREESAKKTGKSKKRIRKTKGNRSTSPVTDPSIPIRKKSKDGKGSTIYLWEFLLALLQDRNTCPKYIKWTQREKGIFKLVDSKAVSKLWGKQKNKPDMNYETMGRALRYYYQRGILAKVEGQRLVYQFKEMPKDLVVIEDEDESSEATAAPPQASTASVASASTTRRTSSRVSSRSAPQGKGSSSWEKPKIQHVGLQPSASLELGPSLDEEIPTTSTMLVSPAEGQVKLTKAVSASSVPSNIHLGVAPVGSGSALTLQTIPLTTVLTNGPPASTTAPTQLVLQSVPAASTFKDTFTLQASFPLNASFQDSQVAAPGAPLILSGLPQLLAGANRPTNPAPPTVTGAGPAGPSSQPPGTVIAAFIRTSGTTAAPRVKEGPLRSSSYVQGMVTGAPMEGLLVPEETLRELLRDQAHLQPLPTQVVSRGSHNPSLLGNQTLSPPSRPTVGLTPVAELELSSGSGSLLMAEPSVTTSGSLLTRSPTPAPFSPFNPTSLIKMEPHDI
# Sequence of ELF1 (P32519 whole entry): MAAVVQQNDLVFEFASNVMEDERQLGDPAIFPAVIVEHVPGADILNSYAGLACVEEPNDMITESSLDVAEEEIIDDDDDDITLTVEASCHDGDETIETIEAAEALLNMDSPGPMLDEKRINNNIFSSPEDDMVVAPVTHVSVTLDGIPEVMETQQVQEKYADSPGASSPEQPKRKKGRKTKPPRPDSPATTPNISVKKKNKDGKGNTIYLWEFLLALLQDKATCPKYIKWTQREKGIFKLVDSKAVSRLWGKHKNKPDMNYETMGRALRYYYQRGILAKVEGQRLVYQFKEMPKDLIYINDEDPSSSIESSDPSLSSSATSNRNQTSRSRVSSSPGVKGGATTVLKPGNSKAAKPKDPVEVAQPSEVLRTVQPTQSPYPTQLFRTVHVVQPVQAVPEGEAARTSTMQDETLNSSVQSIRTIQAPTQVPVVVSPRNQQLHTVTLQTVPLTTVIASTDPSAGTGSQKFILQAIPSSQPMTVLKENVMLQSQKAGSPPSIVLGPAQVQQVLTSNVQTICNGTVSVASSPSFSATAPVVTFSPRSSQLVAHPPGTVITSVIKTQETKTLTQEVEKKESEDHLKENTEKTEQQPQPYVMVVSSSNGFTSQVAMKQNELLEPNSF
# Sequence of HSF1 (Q00613 whole entry): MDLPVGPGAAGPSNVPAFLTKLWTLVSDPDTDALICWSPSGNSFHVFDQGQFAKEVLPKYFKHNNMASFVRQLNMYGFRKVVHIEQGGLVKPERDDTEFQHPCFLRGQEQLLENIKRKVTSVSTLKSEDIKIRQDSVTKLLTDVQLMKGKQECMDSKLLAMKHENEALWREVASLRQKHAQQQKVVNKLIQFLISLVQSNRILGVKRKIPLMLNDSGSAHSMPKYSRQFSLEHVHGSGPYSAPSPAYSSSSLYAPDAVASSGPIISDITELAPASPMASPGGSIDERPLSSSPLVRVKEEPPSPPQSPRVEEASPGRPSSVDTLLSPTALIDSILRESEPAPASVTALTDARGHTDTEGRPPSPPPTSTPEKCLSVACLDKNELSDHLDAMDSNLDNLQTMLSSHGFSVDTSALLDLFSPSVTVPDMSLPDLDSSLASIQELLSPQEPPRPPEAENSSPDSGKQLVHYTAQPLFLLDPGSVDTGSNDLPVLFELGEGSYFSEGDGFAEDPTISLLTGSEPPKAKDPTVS
sequence,measurement,setting,value
TGTATG,binding signal,FLI1,"1.31 fold enrichment (6-mer frequency, TF over GST control)"
same,binding signal,ELK1,"1.16 fold enrichment (6-mer frequency, TF over GST control)"
same,binding signal,GABPA,"1.25 fold enrichment (6-mer frequency, TF over GST control)"
same,binding signal,ERG,"1.14 fold enrichment (6-mer frequency, TF over GST control)"
same,binding signal,ELF1,"1.23 fold enrichment (6-mer frequency, TF over GST control)"
same,binding signal,EHF,"1.2 fold enrichment (6-mer frequency, TF over GST control)"
same,binding signal,SPI1,"1.18 fold enrichment (6-mer frequency, TF over GST control)"
same,binding signal,SPIB,"1.16 fold enrichment (6-mer frequency, TF over GST control)"
same,binding signal,ELK3,"1.22 fold enrichment (6-mer frequency, TF over GST control)"
same,binding signal,FEV,"1.21 fold enrichment (6-mer frequency, TF over GST control)"
same,binding signal,ETV5,"1.28 fold enrichment (6-mer frequency, TF over GST control)"
same,binding signal,HSF1,"1.06 fold enrichment (6-mer frequency, TF over GST control)"
same,binding signal,SPIC,"1.09 fold enrichment (6-mer frequency, TF over GST control)"
same,binding signal,ELF4,"1.22 fold enrichment (6-mer frequency, TF over GST control)"
same,binding signal,ELK4,"1.34 fold enrichment (6-mer frequency, TF over GST control)"
same,binding signal,ETV2,"1.18 fold enrichment (6-mer frequency, TF over GST control)"
same,binding signal,ELF3,"1.19 fold enrichment (6-mer frequency, TF over GST control)"
same,binding signal,CRX,"1.04 fold enrichment (6-mer frequency, TF over GST control)"
same,binding signal,ETV1,"1.27 fold enrichment (6-mer frequency, TF over GST control)"
